Shown are actives, neighbours in structure and some others; about 19% of the full set was active somewhere.
DT40 TDP1 no CPT = qHTS for Inhibitors of human tyrosyl-DNA phosphodiesterase 1 (TDP1): qHTS in cells in absence of CPT | actives 15% (n = 420,000) | Potency, µM (highest dose often 46.2 µM), without a hit: top-dose activity change, negative = growth inhibition, usual class: inhibitors | DT40 Tdp1-/- hTDP1 cells, no CPT, ATP luminescence, 48 h; note: potency is the fitted concentration of half-maximal effect; nearly all actives have a fitted effect of over 55% in size
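Chicken DT40 Tdp1-/- cells stably complemented with human TDP1 were seeded at 400 cells/well with DMSO in place of 20 nM camptothecin. After compound pinning, cells grew at least 48 hr at 37 °C; viability read by CellTiter-Glo luminescence.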
HT1080 IDH1KD tx = kills HT-1080 cells with IDH1 knockdown; HT-1080 IDH1 knockdown viability, ATP luminescence, 48 h; Potency, µM (doses to about 46.1 µM), without a hit: top-dose activity, negative = toxicity, usual class: cytotoxic; actives 2% (n = 360,000); AID 686971;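 note: potency is the fitted concentration of half-maximal effect; 0% = DMSO wells and -100% = cell-free medium wells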
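CellTiter-Glo luminescence after 48 h compound exposure at 37 degrees C of IDH1-knockdown HT-1080 cells in 5% FBS RPMI. %Activity scaled between DMSO wells and cell-free media wells, with curves fitted and assigned curve classes.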
uPA surface inh = blocks generation of uPA at the cell surface. Potency, µM (highest dose often 38.3 µM), for inactives: at the highest dose activity change, negative = inhibition, most hits filed as inhibitors. actives 0.31% (n = 330,000). AID 540303. cell surface uPA generation assay, qHTS; active = well fitted inhibition curve with a large enough effect; inconclusive = small, poorly fitted or top-dose-only effect; inactive = no such curve, though single readings can be large or run the other way; tested in mouse RAW 264.7 cells; note: potency is the fitted concentration of half-maximal effect; nearly all actives have a fitted effect of over 55% in size
HT1080-NT tox = kills 2HG-producing HT-1080-NT fibrosarcoma cells; HT-1080-NT fibrosarcoma viability, CellTiter-Glo ATP luminescence, 48 h; Potency, µM (highest dose often 46.1 µM), without a hit: at the highest dose activity, negative = less viability, hits mostly cytotoxic; actives 1.6% (n = 360,000); AID 686970;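 note: NT is the 2HG producing partner of a matched IDH1 knockdown line; potency is the fitted concentration of half-maximal effect; 0% = DMSO-treated cells and -100% = media-only wells without cells; nearly all actives have a fitted effect of over 55% in size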
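Compounds were tested in concentration-response format on HT-1080-NT cells for 48 hours at 37 degrees C. Cell viability came from CellTiter-Glo luminescence; curves were classified by r2, response magnitude and activity.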
IL-1B inflam inh = blocks inflammasome-driven IL-1 beta release; THP-1 LPS/ATP IL-1B secretion, AlphaLISA, 16 h; hits give low values; activity change, % at 57.5 µM; actives 4.7% (n = 360,000); AID 743279; in the data active = activity change below about -50%; inconclusive = mostly about -30% to -49%
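Secreted IL-1B measured by AlphaLISA bead assay after 16 h compound exposure of THP-1 cells; compounds (final up to 57.5 uM) added 1 h before LPS (250 ng/mL) and ATP (1.25 mM) stimulation; lower signal means less secretion.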
DT40 TDP1 CPT = DT40-hTDP1 cell growth loss with CPT. chicken DT40 Tdp1-/-;hTDP1 cells + 20 nM CPT, ATP luminescence, 48 h. Potency, µM (series often up to 46.2 µM), for inactives: at the highest dose activity change, negative = growth inhibition, hits mostly inhibitors. actives 12% (n = 420,000). AID 686979; note: potency is the fitted concentration of half-maximal effect; nearly all actives have a fitted effect of over 55% in size
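Chicken DT40 Tdp1-/- cells complemented with human TDP1, 400 cells/well, exposed to compounds plus 20 nM camptothecin for at least 48 h at 37 C; viability read as ATP content by CellTiter-Glo luminescence.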
Numbers without * were called inactive; ? = inconclusive; nt = no result shown. Unless noted, calls come from the whole dose curve; as a rule, active = well fitted curve in the direction sought with a large enough effect; inconclusive = small, poorly fitted or top-dose-only effect, or another doubt; inactive = no such curve, though single readings can be large; an effect the other way counts as inactive or inconclusive. Unless noted, % is set by controls: 0 for no effect and ±100 for the full control effect.

SMILES	DT40 TDP1 no CPT	HT1080 IDH1KD tx	uPA surface inh	HT1080-NT tox	IL-1B inflam inh	DT40 TDP1 CPT
Cc1ccc(NC(=O)C2CCN(S(=O)(=O)c3ccc4c(c3)NC(=O)C(C)S4)CC2)cc1Cl (stereo not drawn)	1.2µM*	?	?	?	31	1.3µM*
CCc1nn2c(=O)cc(COC(=O)c3ccccc3NC(=O)c3ccc(C(C)(C)C)cc3)nc2s1	-23%	nt	nt	nt	nt	4%
N#Cc1ccc(/C=N/NC(=O)c2ccccc2F)cc1	7%	15%	3%	9%	-1	2%
COCC1CCCN(C(=O)c2ccc3nc(Cc4cccc(Cl)c4)oc3c2)C1 (stereo not drawn)	15µM*	1%	-9%	3%	-11	26µM*
Cc1ccc(C)c(NC(=O)Cc2nc(CCl)cs2)c1	21µM*	9%	2%	-1%	-3	26µM*
CCc1nc(CN2CCOc3ccc(C(O)C4CCCCC4)cc3C2)c(C)[nH]1 (stereo not drawn)	18µM*	nt	nt	nt	nt	?
CCOC(=O)N1CCN(C(=O)COC(=O)C2CCN(S(=O)(=O)c3ccc(C)c(C)c3)CC2)CC1	9%	2%	15%	10%	19	5%
Nc1ccc2c(c1)C(=O)c1cc(N)c(Cl)cc1-2	-19%	-20%	-9%	?	-28	2%
CC(C)N1CCc2c(sc(NC(=O)c3ccc(S(=O)(=O)N(C)CC4CCCO4)cc3)c2C(N)=O)C1 (stereo not drawn)	-18%	0%	-3%	1%	-11	-25%
CCOc1ccc(NCC(=O)Nc2ccc(Cl)cc2C)cc1	?	?	nt	-5%	-26	?
CCOC(=O)C1=CCN(S(=O)(=O)c2ccccc2)C1c1ccccc1 (stereo not drawn)	?	1%	nt	1%	49	?
CCCCNC(=O)Cn1c(SCc2ccccc2C)nc2ccncc21	?	nt	nt	nt	nt	-11%
CC(O)(c1cccnc1)c1nc(-c2ccc(F)c(Cl)c2)cs1 (stereo not drawn)	?	?	nt	?	22	?
Cc1ccsc1C(=O)N1CCC1(C)C(=O)NS(=O)(=O)c1ccccc1 (stereo not drawn)	8%	-6%	nt	15%	-2	-8%
O=c1c(Cc2ccc(Cl)cc2Cl)c(O)ccn1CC(F)(F)F	5%	15%	4%	-2%	0	-8%
CCn1c(CNC(=O)COc2ccc(C(C)C)cc2)nnc1SCC(=O)Nc1ccccc1C(C)C	16µM*	?	-15%	?	-20	16µM*
NC(=O)c1sc2nc3c(c(-c4ccco4)c2c1N)CCCC3	16µM*	5%	19%	8%	-7	?
Cc1nn(-c2ccccc2)c(C)c1C(=O)N1CCN(S(=O)(=O)c2ccccc2)CC1	?	-1%	25%	-2%	0	-26%
O=C(OC(C(=O)N1CCOCC1)c1ccccc1)c1c2c(nc3ccccc13)CCCC2 (stereo not drawn)	14µM*	nt	nt	nt	nt	?
O=C(COc1ccccc1)Nc1ccc2[nH]ncc2c1	?	10%	14%	21%	6	5%
CC[C@]12CCCN3CCc4c(n(c5ccccc45)C(=O)C1)[C@H]32	9.4µM*	nt	nt	nt	nt	11µM*
O=C(CN1C(=O)/C(=C\c2ccccc2Cl)Sc2ccccc21)NCCCN1CCOCC1	?	?	5%	?	?	?
FC(F)(F)Oc1ccccc1C(c1nnnn1-c1ccc2c(c1)OCCO2)N1CCN(C/C=C/c2ccccc2)CC1 (stereo not drawn)	15µM*	-21%	nt	-25%	-7	?
O=S(=O)(c1ccccc1)N1N=C(c2ccc(Br)cc2)CC1c1ccco1 (stereo not drawn)	16µM*	-13%	-16%	-1%	?	16µM*
Cc1nc(-c2ccc(NC(=O)Cc3ccccc3)cc2)cs1	?	20%	3%	10%	31	-2%
SMILES	DT40 TDP1 no CPT	HT1080 IDH1KD tx	uPA surface inh	HT1080-NT tox	IL-1B inflam inh	DT40 TDP1 CPT
Cc1ccc(S(=O)(=O)N2CC3(O)CN(C(=O)OC(C)C)N(C(=O)OC(C)C)CC3(OC(=O)NC3CCCC3)C2)cc1 (stereo not drawn)	23µM*	7%	nt	2%	-15	?
Nc1ccccc1N=Cc1ccc(-c2cccc(Cl)c2)o1	23µM*	?	-15%	-21%	-82*	21µM*
CC(=O)Nc1c(Br)cc2c(c1Br)C(=O)c1ccccc1-2	-4%	2%	1%	7%	2	-1%
CCC(Sc1nc2cc(OC)c(OC)cc2c(=O)n1Cc1ccc(Cl)cc1)C(=O)NCCOC (stereo not drawn)	-7%	nt	nt	nt	nt	-4%
COc1ccc(CNC(=O)Cn2c(SCC(=O)N(C)c3ccccc3)nc3ccccc32)cc1	18µM*	nt	nt	nt	nt	?
COc1cc2cc(CN(CCCN3CCOCC3)C(=O)Nc3ccc(F)cc3)c(=O)[nH]c2cc1OC	?	-11%	-27%	-16%	-25	-29%
CCOC(=O)Cn1c(=O)oc2cc(S(=O)(=O)N(C)c3ccc(OC)cc3)ccc21	-1%	6%	1%	-6%	-57*	-20%
Cc1cc(NC(=O)CS(=O)(=O)Cc2ccccc2)no1	-19%	14%	1%	-2%	27	6%
CN(Cc1ccccc1)S(=O)(=O)c1ccc2[nH]c3c(c2c1)CCCCC3	16µM*	nt	nt	nt	nt	?
O=C(NCCCN1CCCC1=O)C1CCN(S(=O)(=O)c2cccc(C(F)(F)F)c2)CC1	-23%	0%	7%	-1%	10	-16%
O=C(Nc1ccccc1Cl)C(Cl)C(=O)c1ccccc1 (stereo not drawn)	13µM*	18%	-2%	12%	-68*	15µM*
CC1CCCN(Cc2c(O)ccc3c2O/C(=C\c2ccco2)C3=O)C1 (stereo not drawn)	26µM*	-1%	-7%	-5%	-2	15µM*
CO[C@@H]1CN(C)C(=O)c2ccc(NS(=O)(=O)c3c(C)noc3C)cc2OC[C@@H](C)NC[C@@H]1C	34%	24%	nt	13%	44	-8%
Clc1cccc(-c2nnc(SCc3nc4ccccc4[nH]3)n2Cc2ccco2)c1	?	-27%	4%	-8%	-27	?
CN(C)CCCNS(=O)(=O)c1ccc(N2CCN(Cc3ccc4c(c3)OCO4)CC2)c([N+](=O)[O-])c1	21µM*	?	-12%	?	-70*	23µM*
NC(=O)[C@@H]1CCCN1C(=O)c1ccc2nc(Cc3cccc(Cl)c3)oc2c1	11%	4%	-3%	7%	27	-23%
